This passage reports AC50 and outcome results from PubChem BioAssay (EPA / NIEHS).

The structures appear in SMILES notation. The source made the active and inactive calls. The calls were made as follows: active = hit-call score of the fitted dose curve at least 0.9, where 1 is the maximum; inactive = score below 0.9.

What all share (conditions): mRNA level, 48 h; actives raise or lower the signal
Read-out in experiment [1]: Paternally Expressed 10 (PEG10), PEG10 (gene 23089)
As to the kind of experiment: LTEA_HepaRG_PEG10: Life Technologies and Expression Analysis (LTEA) Assay for Paternally Expressed 10 (PEG10) using HepaRG (AID 2283520).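 As to AC50: differentiated HepaRG human liver cells in serum-free induction medium with 0.5% DMSO; PEG10 transcript by qRT-PCR normalised to ACTB GAPDH and POLR2A.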 The gist of the method: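 Human HepaRG cultures are dosed for 48 h across an eight-point half-log series starting at 100 uM, with 0.5% DMSO as vehicle and baseline. Gain or loss of PEG10 transcript is measured by qRT-PCR and fitted in both directions.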

Read-out in experiment [2]: Nuclear factor NF-kappa-B p105 subunit (Homo sapiens) (UniProt P19838)
As to the kind of experiment: LTEA_HepaRG_NFKB1: Life Technologies and Expression Analysis (LTEA) Assay for Nuclear Factor Kappa B Subunit 1 (NFKB1) using HepaRG (AID 2283521).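 Also: differentiated human HepaRG liver cells in serum-free induction medium; TaqMan qRT-PCR transcript normalised to ACTB GAPDH and POLR2A housekeeping genes.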 The gist of the method:
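HepaRG, 48 h exposure; 8-pt half-log series from 100 uM in 0.5% DMSO; duplicates. Readout: NFKB1 mRNA by qRT-PCR (Fluidigm arrays), housekeeping-normalized. Gain/loss fit vs DMSO baseline.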

Read-out in experiment [3]: Protein phosphatase 2A (PPP2R4), PTPA (gene 5524)
As to the kind of experiment: LTEA_HepaRG_PPP2R4: Life Technologies and Expression Analysis (LTEA) Assay for Protein phosphatase 2A (PPP2R4) using HepaRG (AID 2283522). The gist of the method: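 Cells were plated, cultured 48 h, switched to serum-free induction medium, then dosed for 48 h (8 points, max 100 uM, 0.5% DMSO). RNA was isolated and PPP2R4 expression measured by TaqMan qRT-PCR.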

Read-out in experiment [4]: Phosphatase and tensin (PTEN), PTEN (gene 5728)
As to the kind of experiment: LTEA_HepaRG_PTEN: Life Technologies and Expression Analysis (LTEA) Assay for Phosphatase and tensin (PTEN) using HepaRG (AID 2283523). The gist of the method:
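HepaRG, 48 h exposure, 8-pt half-log series from 100 uM top, 0.5% DMSO vehicle, duplicates. Readout: Fluidigm qRT-PCR of PTEN transcript; housekeeping normalization (ACTB, GAPDH, POLR2A). Gain or loss fitted relative to DMSO baseline.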

Read-out in experiment [5]: solute carrier (SLC22A1), SLC22A1 (gene 6580)
As to the kind of experiment: LTEA_HepaRG_SLC22A1: Life Technologies and Expression Analysis (LTEA) Assay for solute carrier (SLC22A1) using HepaRG (AID 2283524).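 As to AC50: differentiated human HepaRG liver cells in serum-free induction medium.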 Put shortly:
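qRT-PCR readout (TaqMan, Fluidigm arrays) of SLC22A1 transcript, normalized to three housekeeping genes; bidirectional curve fit relative to 0.5% DMSO vehicle. Differentiated human HepaRG cells, 48 h chemical exposure, top concentration 100 uM, half-log steps, eight points.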

Read-out in experiment [6]: Pyruvate Dehydrogenase Kinase 4 (PDK4), PDK4 (gene 5166)
Kind of experiment: LTEA_HepaRG_PDK4: Life Technologies and Expression Analysis (LTEA) Assay for Pyruvate Dehydrogenase Kinase 4 (PDK4) using HepaRG (AID 2283525). Put shortly: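 HepaRG (human liver line), 48 h chemical exposure, 8-pt half-log CRC top 100 uM, 0.5% DMSO vehicle, duplicates. Readout: TaqMan qRT-PCR of PDK4 mRNA, housekeeping-normalized; gain/loss fit relative to DMSO baseline.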

Read-out in experiment [7]: Nuclear factor erythroid 2-related factor 2 (Homo sapiens) (UniProt Q16236)
As to the kind of experiment: LTEA_HepaRG_NFE2L2: Life Technologies and Expression Analysis (LTEA) Assay for Nuclear factor erythroid 2-related factor 2 (NFE2L2) Transcription Factor using HepaRG (AID 2283527).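 As to outcome: TaqMan qRT-PCR transcript level normalised to ACTB GAPDH and POLR2A housekeeping genes.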 The gist of the method:
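HepaRG, 48 h dosing, 8-pt half-log series from 100 uM in 0.5% DMSO, duplicates. Read-out: NFE2L2 mRNA by qRT-PCR (ACTB/GAPDH/POLR2A normalization). Bidirectional curve fit vs DMSO baseline.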

Read-out in experiment [8]: succinate dehydrogenase complex iron sulfur subunit B (SDHB), SDHB (gene 6390)
As to the kind of experiment: LTEA_HepaRG_SDHB: Life Technologies and Expression Analysis (LTEA) Assay for succinate dehydrogenase complex iron sulfur subunit B (SDHB) using HepaRG (AID 2283528). Put shortly:
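Readout is SDHB transcript level by qRT-PCR, normalised to three housekeeping genes and fitted bidirectionally against 0.5% DMSO vehicle. Human HepaRG cells were treated for 48 h at up to 100 uM.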

Read-out in experiment [9]: Signal transducer and activator of transcription 3 (Homo sapiens) (UniProt P40763)
As to the kind of experiment: LTEA_HepaRG_STAT3: Life Technologies and Expression Analysis (LTEA) Assay for Signal transducer and activator of transcription (STAT3) using HepaRG (AID 2283529). Put shortly:
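HepaRG, 48 h exposure, 8-pt half-log series (top 100 uM), 0.5% DMSO vehicle, duplicates. Readout: STAT3 transcript by Fluidigm qRT-PCR, housekeeping-normalized; bidirectional fit vs DMSO baseline.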

Read-out in experiment [10]: solute carrier (SLCO1B1), SLCO1B1 (gene 10599)
Kind of experiment: LTEA_HepaRG_SLCO1B1: Life Technologies and Expression Analysis (LTEA) Assay for solute carrier (SLCO1B1) using HepaRG (AID 2283530). The gist of the method:
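HepaRG, serum-free induction medium, 48 h dosing, 8-pt half-log from 100 uM, 0.5% DMSO vehicle, duplicates. Readout: SLCO1B1 mRNA, qRT-PCR, ACTB/GAPDH/POLR2A normalization; up or down fit vs DMSO.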

Read-out in experiment [11]: sulfotransferase 2A1 (SULT2A1), SULT2A1 (gene 6822)
As to the kind of experiment: LTEA_HepaRG_SULT2A1: Life Technologies and Expression Analysis (LTEA) Assay for sulfotransferase 2A1 (SULT2A1) using HepaRG (AID 2283531). Put shortly:
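Transcript levels of SULT2A1, quantified by qRT-PCR and normalized to three housekeeping genes, serve as the readout. Human HepaRG cultures receive test chemicals for 48 h at up to 100 uM in half-log steps, with 0.5% DMSO vehicle.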

Read-out in experiment [12]: Transforming Growth Factor (TGFA), TGFA (gene 7039)
As to the kind of experiment: LTEA_HepaRG_TGFA: Life Technologies and Expression Analysis (LTEA) Assay for Transforming Growth Factor (TGFA) using HepaRG (AID 2283532). Put shortly:
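qRT-PCR read-out of TGFA transcript, normalized to three housekeeping genes, fitted bidirectionally against 0.5% DMSO baseline. Human HepaRG cultures received chemicals for 48 h at eight half-log concentrations, top 100 uM.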

Read-out in experiment [13]: Transforming Growth Factor (TGFB1), TGFB1 (gene 7040)
As to the kind of experiment: LTEA_HepaRG_TGFB1: Life Technologies and Expression Analysis (LTEA) Assay for Transforming Growth Factor (TGFB1) Transporter using HepaRG (AID 2283533). Put shortly:
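HepaRG, 48 h post-plating, switched to serum-free induction medium; chemicals 100 uM top, half-log, 8 pts, 0.5% DMSO, dup; 48 h exposure; RNA → Fluidigm TaqMan qRT-PCR; norm ACTB/GAPDH/POLR2A; bidirectional fit vs DMSO.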

Read-out in a further experiment: TIMP1, TIMP1 (gene 7076)
Kind of experiment: LTEA_HepaRG_TIMP1: Life Technologies and Expression Analysis (LTEA) Assay for TIMP1 using HepaRG (AID 2283534). Put shortly:
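Readout is TIMP1 mRNA level measured by qRT-PCR and normalized to three housekeeping genes. Human HepaRG cells were treated for 48 h in duplicate at eight concentrations up to 100 uM (0.5% DMSO); gain or loss fitted against DMSO.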

Read-out in experiment [14]: Tumor necrosis factor receptor 1 (TNFRSF1A), TNFRSF1A (gene 7132)
Kind of experiment: LTEA_HepaRG_TNFRSF1A: Life Technologies and Expression Analysis (LTEA) Assay for Tumor necrosis factor receptor 1 (TNFRSF1A) using HepaRG (AID 2283535). Put shortly: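 Read-out is TNFRSF1A transcript level by TaqMan qRT-PCR, normalized to three housekeeping genes, scored as gain or loss of signal versus 0.5% DMSO. Human HepaRG cells received test chemicals for 48 h at up to 100 uM (half-log series).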

Read-out in experiment [15]: Thyroid Hormone Responsive (THRSP), THRSP (gene 7069)
As to the kind of experiment: LTEA_HepaRG_THRSP: Life Technologies and Expression Analysis (LTEA) Assay for Thyroid Hormone Responsive (THRSP) using HepaRG (AID 2283536). The gist of the method:
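qRT-PCR read-out (Fluidigm TaqMan), housekeeping-normalized (ACTB/GAPDH/POLR2A). HepaRG, 48 h chemical exposure, 8-pt half-log series from 100 uM in 0.5% DMSO, duplicates. Bidirectional curve fit vs 0.5% DMSO baseline.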

Read-out in experiment [16]: Cellular tumor antigen p53 (Homo sapiens) (UniProt P04637)
As to the kind of experiment: LTEA_HepaRG_TP53: Life Technologies and Expression Analysis (LTEA) Assay for Tumor Protein P53 (TP53) using HepaRG (AID 2283537). Put shortly: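 Read-out is TP53 transcript level by microfluidic qRT-PCR, normalised to three housekeeping genes and fitted bidirectionally against DMSO. Human HepaRG cells received compounds for 48 h, highest concentration 100 uM.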

Read-out in experiment [17]: UDP glucuronosyltransferase (UGT1A1), UGT1A1 (gene 54658)
As to the kind of experiment: LTEA_HepaRG_UGT1A1: Life Technologies and Expression Analysis (LTEA) Assay for UDP glucuronosyltransferase (UGT1A1) using HepaRG (AID 2283538). The gist of the method: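 Cells are plated, cultured 48 h, switched to serum-free induction medium, then dosed 48 h at eight concentrations (max 100 uM, 0.5% DMSO). RNA is isolated and UGT1A1 expression measured by qRT-PCR; changes versus DMSO are fitted in both directions.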

Read-out in experiment [18]: UDP glucuronosyltransferase (UGT1A6), UGT1A6 (gene 54578)
As to the kind of experiment: LTEA_HepaRG_UGT1A6: Life Technologies and Expression Analysis (LTEA) Assay for UDP glucuronosyltransferase (UGT1A6) using HepaRG (AID 2283539). Put shortly: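 HepaRG, 48 h post-plating switch to serum-free induction medium; chemical 48 h, 100 uM top, half-log x8, duplicate, 0.5% DMSO. Phenobarbital 1mM induction control. UGT1A6 mRNA by TaqMan qRT-PCR; gain/loss fit vs DMSO.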

Read-out in experiment [19]: NAD(P)H dehydrogenase [quinone] 1 (NQO1), NQO1 (gene 1728)
As to the kind of experiment: LTEA_HepaRG_NQO1: Life Technologies and Expression Analysis (LTEA) Assay for NAD(P)H dehydrogenase [quinone] 1 (NQO1) using HepaRG (AID 2283526). Put shortly: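 Transcript induction or suppression is quantified by qRT-PCR in human HepaRG liver cells dosed for 48 hours. Eight half-log concentrations topping at 100 uM are used, with 0.5% DMSO as vehicle and baseline.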

Cellular tumor antigen p53 (Homo sapiens), sequence (P04637 whole entry, looked up): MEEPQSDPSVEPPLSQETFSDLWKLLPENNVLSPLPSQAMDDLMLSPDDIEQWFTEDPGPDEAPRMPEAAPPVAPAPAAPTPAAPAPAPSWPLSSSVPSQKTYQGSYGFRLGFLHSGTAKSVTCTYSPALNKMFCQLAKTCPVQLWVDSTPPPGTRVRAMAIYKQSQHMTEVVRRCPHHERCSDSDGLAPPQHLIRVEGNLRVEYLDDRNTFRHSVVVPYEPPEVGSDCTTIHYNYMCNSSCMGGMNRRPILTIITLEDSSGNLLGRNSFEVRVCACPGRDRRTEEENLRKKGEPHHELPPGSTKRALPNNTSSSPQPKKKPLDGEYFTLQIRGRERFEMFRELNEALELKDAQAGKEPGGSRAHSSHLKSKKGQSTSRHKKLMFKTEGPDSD
Nuclear factor erythroid 2-related factor 2 (Homo sapiens), sequence (Q16236 whole entry, looked up): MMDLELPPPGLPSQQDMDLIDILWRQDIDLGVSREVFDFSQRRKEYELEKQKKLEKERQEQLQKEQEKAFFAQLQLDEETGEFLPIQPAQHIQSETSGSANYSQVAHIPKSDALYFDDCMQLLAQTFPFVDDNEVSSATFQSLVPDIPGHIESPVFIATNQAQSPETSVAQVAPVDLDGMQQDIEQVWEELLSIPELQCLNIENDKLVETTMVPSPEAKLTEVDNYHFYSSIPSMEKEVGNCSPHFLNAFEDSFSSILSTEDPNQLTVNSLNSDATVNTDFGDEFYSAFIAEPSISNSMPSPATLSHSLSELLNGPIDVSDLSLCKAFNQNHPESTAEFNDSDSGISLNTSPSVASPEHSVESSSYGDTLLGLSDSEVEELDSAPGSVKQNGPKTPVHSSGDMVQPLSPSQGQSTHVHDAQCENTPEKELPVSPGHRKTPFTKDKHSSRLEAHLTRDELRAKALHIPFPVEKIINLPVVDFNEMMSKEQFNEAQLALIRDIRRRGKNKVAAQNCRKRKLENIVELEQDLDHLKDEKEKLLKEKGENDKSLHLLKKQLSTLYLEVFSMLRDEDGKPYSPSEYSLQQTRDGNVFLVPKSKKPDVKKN
Nuclear factor NF-kappa-B p105 subunit (Homo sapiens), sequence (P19838 whole entry, looked up): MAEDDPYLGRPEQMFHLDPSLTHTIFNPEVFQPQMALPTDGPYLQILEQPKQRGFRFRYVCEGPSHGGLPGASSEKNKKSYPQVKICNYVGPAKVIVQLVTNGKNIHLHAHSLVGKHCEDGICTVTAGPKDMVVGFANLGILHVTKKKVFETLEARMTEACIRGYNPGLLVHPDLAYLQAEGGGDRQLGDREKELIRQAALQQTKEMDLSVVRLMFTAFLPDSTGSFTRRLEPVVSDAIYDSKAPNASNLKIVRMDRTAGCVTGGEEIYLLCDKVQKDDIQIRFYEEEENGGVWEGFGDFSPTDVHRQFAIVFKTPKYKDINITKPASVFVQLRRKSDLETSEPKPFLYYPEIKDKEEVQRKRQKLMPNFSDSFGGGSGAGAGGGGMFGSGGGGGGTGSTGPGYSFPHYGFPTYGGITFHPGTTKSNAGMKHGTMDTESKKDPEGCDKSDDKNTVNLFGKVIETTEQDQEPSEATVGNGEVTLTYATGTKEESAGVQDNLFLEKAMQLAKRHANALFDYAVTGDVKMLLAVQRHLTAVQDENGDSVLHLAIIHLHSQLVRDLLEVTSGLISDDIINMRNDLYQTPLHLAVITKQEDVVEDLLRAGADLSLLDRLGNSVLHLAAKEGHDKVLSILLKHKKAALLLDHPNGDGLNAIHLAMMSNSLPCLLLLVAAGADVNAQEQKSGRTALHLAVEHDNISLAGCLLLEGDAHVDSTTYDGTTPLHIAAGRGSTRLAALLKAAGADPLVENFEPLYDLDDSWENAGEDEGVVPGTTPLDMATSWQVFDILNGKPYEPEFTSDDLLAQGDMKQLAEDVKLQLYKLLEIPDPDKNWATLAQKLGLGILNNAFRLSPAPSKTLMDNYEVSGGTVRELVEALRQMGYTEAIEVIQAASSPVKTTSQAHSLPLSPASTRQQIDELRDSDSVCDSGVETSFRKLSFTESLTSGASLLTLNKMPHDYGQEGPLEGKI
Signal transducer and activator of transcription 3 (Homo sapiens), sequence (P40763 whole entry, looked up): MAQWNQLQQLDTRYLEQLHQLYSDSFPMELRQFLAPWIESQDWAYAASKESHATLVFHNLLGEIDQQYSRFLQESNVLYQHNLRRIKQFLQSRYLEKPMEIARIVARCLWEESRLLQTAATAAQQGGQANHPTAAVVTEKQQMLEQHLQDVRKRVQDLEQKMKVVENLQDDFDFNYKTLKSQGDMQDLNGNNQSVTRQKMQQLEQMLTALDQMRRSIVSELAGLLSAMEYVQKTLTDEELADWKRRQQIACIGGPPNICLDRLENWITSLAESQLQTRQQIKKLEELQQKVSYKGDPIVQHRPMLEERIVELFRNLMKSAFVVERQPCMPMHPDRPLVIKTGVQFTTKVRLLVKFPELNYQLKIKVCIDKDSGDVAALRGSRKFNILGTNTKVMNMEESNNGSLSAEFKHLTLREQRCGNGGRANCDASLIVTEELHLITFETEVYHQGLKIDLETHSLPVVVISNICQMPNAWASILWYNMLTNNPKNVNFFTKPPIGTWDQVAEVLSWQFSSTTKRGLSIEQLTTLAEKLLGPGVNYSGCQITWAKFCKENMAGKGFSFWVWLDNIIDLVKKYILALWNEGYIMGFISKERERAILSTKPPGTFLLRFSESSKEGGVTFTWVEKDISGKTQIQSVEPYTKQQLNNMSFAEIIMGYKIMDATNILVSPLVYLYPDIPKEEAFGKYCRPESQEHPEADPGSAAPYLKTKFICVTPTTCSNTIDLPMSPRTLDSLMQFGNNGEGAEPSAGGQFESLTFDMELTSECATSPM

In the case of `CC(=O)N1CCN(c2ccc(OC[C@H]3CO[C@](Cn4ccnc4)(c4ccc(Cl)cc4Cl)O3)cc2)CC1`, the concentration at half-maximal activity (AC50) (commonly the midpoint of the concentration-response curve, whichever way the signal moves) in experiment [1] is 42.5 µM (active); in experiment [3] it was 76.6 µM (active); in experiment [4] it was 78.8 µM (active); in [5], 13.3 µM (active); in experiment [6], 11 µM (active); in experiment [7], 12 µM (active). The AC50 is 30.8 µM (active) in experiment [8]; 35 µM (active) in experiment [9]; 22.8 µM (active) in [10]; 12.2 µM (active) in experiment [11]; 12.1 µM (active) in experiment [12]; 90.9 µM (active) in experiment [13]. Moreover, the AC50 was 83.1 µM (active) with TIMP1, TIMP1 (gene 7076); 75.9 µM (active) in experiment [14]; 12.7 µM (active) in [15]; 90.3 µM (active) in experiment [16]; 11.6 µM (active) in [17]; 30.8 µM (active) in experiment [18]. The outcome in experiment [2] was inactive.
As to `Cc1cc(F)ccc1-c1cc(N2CC[C@@H](O)[C@H]2CO)ncc1N(C)C(=O)C(C)(C)c1cc(C(F)(F)F)cc(C(F)(F)F)c1`, the outcome in experiment [1] was “inactive”; in experiment [2], “inactive”; in experiment [6] it was “inactive”; with TIMP1, TIMP1 (gene 7076) it was “inactive”; in experiment [14] it was “inactive”; in experiment [18] it was “inactive”. Besides, the half-maximal activity concentration (AC50) was 21.5 µM (active) in [3]; 66.4 µM (active) in experiment [4]; 20.7 µM (active) in experiment [5]; 79.8 µM (active) in experiment [19]; 11.5 µM (active) in experiment [7]; 75.1 µM (active) in [8]. Moreover, the half-maximal activity concentration (AC50) in experiment [10] was 12.9 µM (active); in experiment [11], 24.7 µM (active); in experiment [12], 23.6 µM (active); in experiment [13] it was 19.3 µM (active); in experiment [15], 20.6 µM (active); in [16], 19.9 µM (active). The half-maximal activity concentration (AC50) in experiment [17] was 23 µM (active).
On to `O=C(O)c1ccccc1C(=O)OCc1ccccc1`, for which the outcome in experiment [1], in experiment [2], in experiment [3], in experiment [4], in experiment [5] and in experiment [7] was inactive. The outcome is “inactive” in [8]; “inactive” in [10]; “inactive” in experiment [11]; “inactive” in [12]; “inactive” in experiment [13]; “inactive” in the experiment with TIMP1, TIMP1 (gene 7076). Further, the compound was called inactive in [14], in experiment [15], in experiment [16] and in experiment [18]. The values for the concentration at half-maximal activity (AC50) in [6] and in [17] were 28.6 µM (active) and 24.3 µM (active), respectively.
